ALR H2O2 inh = blocks human ALR sulfhydryl oxidase activity; purified ALR, DTT oxidation, H2O2 HRP-luminol luminescence; inhibition, % (concentration not given with the values); actives 3.8% (n = 290,000); AID 485317;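 active = mean replicate inhibition above about 79%, with every replicate also reaching it, limit read from the data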
Target sequence (P55789 whole entry, looked up): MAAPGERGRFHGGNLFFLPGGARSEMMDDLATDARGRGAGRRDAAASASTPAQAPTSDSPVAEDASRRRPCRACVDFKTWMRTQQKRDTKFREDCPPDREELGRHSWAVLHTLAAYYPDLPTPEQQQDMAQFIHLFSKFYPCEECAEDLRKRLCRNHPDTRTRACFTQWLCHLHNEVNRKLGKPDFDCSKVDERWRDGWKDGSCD
PREPL inhibitor = inhibitors of human prolyl oligopeptidase-like enzyme PREPL | actives 0.68% (n = 320,000) | Q4J6C6 | inhibition, % at 5.96 µM | AID 2751 | recombinant PREPL, fluorescence polarization activity-based probe; in the data active = inhibition above about 43%;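 also: 0% = enzyme with DMSO and 100% = wells lacking enzyme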
CHT PAM = allosteric activators of human choline transporter CHT; B-score at 10 µM; actives 0.49% (n = 310,000); CHT-expressing cells, membrane potential dye, choline EC20; stronger effect = higher value; LV-AA mutant CHT in HEK293 cells; Q9GZV3;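 active = initial fluorescence not abnormally high and integrated response B-score, plate-corrected, over 3 SD above library mean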
AI-2 QS modul = modulators of Vibrio harveyi AI-2 quorum sensing system | activity change, % at 7.5 µM | Vibrio harveyi JMH597 AI-2 luminescence/OD600 ratio, 9 h; stronger effect = lower value; strain lacks LuxN and CqsS sensors; 0 = neutral-control median | actives 0.4% (n = 300,000); in the data active = activity change below about -75%, passing the limit was not always enough;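 also: luminescence divided by OD600 gain over 9 h not by final OD600 alone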
CHT block = inhibitors of human choline transporter CHT; Q9GZV3; CHT-expressing cells, membrane potential dye, choline response; stronger effect = lower value; B-score at 10 µM; actives 0.86% (n = 310,000);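 active = B-score over 3 SD under the library average, and starting fluorescence ratio not unusually high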;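 also: choline stimulus applied at its EC90 after an EC20 pre-addition; B-score computed on integrated fluorescence ratio after choline addition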
CHT act confirm = human CHT activation, confirmatory screen | actives 91% (n = 2,500) | shares compounds with CHT PAM | activation, % at 10 µM | CHT-expressing cells, membrane potential dye fluorescence (FDSS); % of choline EC20–EC90 response window; HEK293 expressing CHT LV-AA mutant; choline added at its EC20;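 active = primary screen active, with duplicate mean activation above negative control mean plus 3 SD, cut at about 11% in these data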
HEK293 MP dye = CHT activator counter-screen hit in parental HEK293 cells; AID 623908; actives 62% (n = 2,500); ratio readout change at 10 µM, hits read low; membrane potential dye fluorescence (FDSS); measured after EC20 choline addition; shares compounds with CHT PAM;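 active = duplicate-averaged ratio beyond 3 SD from buffer wells, up or down, though filed actives are nearly all decreases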
Starred values were filed as active, the others as inactive; i = inactive; ? = inconclusive; . = not tested or not shown. Rows were chosen to be rich in hits. Some 5% of all compounds tested hit in one or more screens of this group.

SMILES | ALR H2O2 inh | PREPL inhibitor | CHT PAM | AI-2 QS modul | CHT block | CHT act confirm | HEK293 MP dye
Cc1cccnc1Sc1c([N+](=O)[O-])ncn1C | 14 | -7 | i | 4 | i | . | .
Cc1ccc(-c2nnc(N3CCOCC3)c3ccccc23)cc1S(=O)(=O)N(C)C | . | . | . | 16 | . | . | .
Cc1nc2ccccc2c2oc(C(=O)NCCN3CCCCC3C)cc12 (stereo unspecified) | -3 | -8 | i | 15 | i | 34* | i
Nc1ccccc1O | -40 | 14 | . | . | . | . | .
CN1CCN(c2nc(-c3cccnc3)nc3ccccc23)CC1 | -3 | 3 | 7.3* | 4 | i | 42* | -88*
CCCCNC(=O)N(c1c(N)n(Cc2ccccc2)c(=O)[nH]c1=O)C1CCCC1 | 10 | 8 | i | 16 | i | . | .
COc1ccc(CNCCC(c2ccc(OC)cc2)c2ccccc2OC)cc1 (stereo unspecified) | -4 | -10 | 7.8* | 15 | i | 17* | i
Cc1sc2c3ccsc3ccc2[n+]1C | 56 | 5 | 10* | 10 | i | 66* | i
CCn1cc(S(=O)(=O)c2ccc(OC)cc2)c(=O)c2cc(F)c(N3CCN(C)CC3)cc21 | -12 | -4 | i | 23 | i | 59* | -48*
CCOc1ccc(CCNC(=O)c2ccc(=O)[nH]c2)cc1OCC | -6 | 7 | i | 26 | i | . | .
COc1ccc(-c2csc3nc(C)nc(N4CCC(C)CC4)c23)cc1OC | -7 | 17 | i | 3 | i | 47* | i
O=C(N/N=C/c1cccc(Oc2ccccc2)c1)c1cccc(Br)c1 | -6 | -17 | i | 11 | i | . | .
C(=N\Nc1ccccn1)/c1cccnc1 | 6 | 10 | i | 37 | i | 59* | -54*
O=C1c2cnc3nc(SCc4ccc(Cl)cc4)nn3c2CC2c3ccccc3CCN12 (stereo unspecified) | -4 | 19 | 6.9* | 9 | i | -2 | i
CC(=O)c1cccc(NC(=O)c2cc3ccccn3n2)c1 | -13 | -2 | i | 37 | i | 35* | -27*
CCOC(=O)c1[nH]c2ccc(OC)cc2c1NC(=O)c1ccc(OC)c(OC)c1 | -4 | 5 | i | 1 | i | . | .
O=C(O)[C@H](Cc1ccccc1)N1C(=O)c2c(Cl)c(Cl)c(Cl)c(Cl)c2C1=O | ? | -5 | i | 23 | i | . | .
O=C(CSc1nnc(-c2cccs2)n1C1CC1)NCC1CCCO1 (stereo unspecified) | 1 | 13 | . | . | . | . | .
Cc1cc(C)nc(N/N=C2/CCSc3ccc(F)cc32)n1 | -13 | 13 | i | 12 | i | . | .
CCOc1cc(N2CCOCC2)c(OCC)cc1NC(=O)COC(=O)c1cc2ccccc2cc1O | -10 | 24 | 7.5* | 16 | i | 17* | i
CCN(c1ccccc1)S(=O)(=O)c1ccc(C(=O)N(CCCN(C)C)c2nc3cc4c(cc3s2)OCO4)cc1 | 18 | 24 | i | 6 | i | 43* | -37*
Cc1[nH]nc(SCC(=O)N2CCC(C)CC2)c1[N+](=O)[O-] | 27 | 5 | i | 16 | i | . | .
COc1ccc(C(=O)NNC(=S)NC(=O)c2ccc(Cl)cc2)cc1 | -20 | 11 | i | -72 | i | . | .
O=C(Nc1ccc(C(F)(F)F)cc1-c1ccccc1)c1ccccc1 | -5 | 3 | i | -8 | i | . | .
COc1ccc(CCNCc2ccc(OCc3ccc(Cl)nc3)c(OC)c2)cc1OC | -13 | 17 | 7.8* | 5 | i | 37* | i
SMILES | ALR H2O2 inh | PREPL inhibitor | CHT PAM | AI-2 QS modul | CHT block | CHT act confirm | HEK293 MP dye
CCN1CCN(c2nc3c(C)cccn3c(=O)c2C=C(C#N)C#N)CC1 | -1 | . | 7.3* | 15 | i | 50* | -61*
CCn1c2ccc(C)cc2c2nnc(SCCN3CCOCC3)nc21 | 31 | -4 | i | 8 | i | . | .
COc1ccc(OCCOC(=O)c2cc(S(=O)(=O)N3CCOCC3)c(Cl)cc2Cl)cc1 | -9 | 18 | i | 22 | i | . | .
COc1cccc(-n2ccnc2SCC(=O)Nc2ccccc2)c1 | 41 | -3 | i | 1 | i | . | .
C#CCOCCOCCOCCNc1nc(N2CCN(C(=O)[C@H](CCCCN)n3cc([C@@H](N)CC(C)C)nn3)CC2)nc(N2CCN(C(=O)[C@H](CCCCN)n3cc([C@@H](N)CC(C)C)nn3)CC2)n1 | -17 | 14 | i | 14 | i | 56* | -39*
CCOC(=O)c1cnc2ccc(C(=O)OC)cc2c1Nc1cccc(C(=O)O)c1 | 11 | 4 | 11* | . | i | 75* | -74*
CCN(CC)c1ccc(/C=N/NC(=O)c2ccco2)cc1 | . | 5 | i | 13 | i | 31* | i
CCC(C)Nc1nc(CN2CCOCC2)nc2sc3c(c12)CCC3 (stereo unspecified) | 31 | 26 | 8.4* | 59 | i | 14* | i
C/C(=N\NC(=O)c1c(C)nc2ccccn12)c1ccco1 | 0 | -4 | 10* | 21 | i | 15* | i
COc1ccc(CCC(=O)N2CCN(S(=O)(=O)c3ccc(OC(F)(F)F)cc3)CC2)cc1 | 1 | 0 | . | . | . | . | .
COc1ccc(S(=O)(=O)N2CCCCCC2)cc1C(=O)NCCc1ccccc1 | -7 | 20 | . | . | . | . | .
Cc1ccc2c(c1)c1c(n2CC(O)Cn2ccnc2C)C(=O)CCC1 (stereo unspecified) | -2 | 22 | i | -5 | i | . | .
COC(=O)C1=C(C)N(Cc2ccccc2)C(=NCc2ccccc2)N[C@H]1c1cccc(F)c1 | -6 | -20 | 16* | 4 | i | 40* | i
COc1cccc(C2CNC3(CCCC(C)C3)c3[nH]c4ccccc4c32)c1OC (stereo unspecified) | 56 | 22 | i | -18 | i | 18* | i
O=S(=O)(Nc1cc(S(=O)(=O)N2CCOCC2)ccc1NCC1CCCO1)c1ccccc1 (stereo unspecified) | 27 | 2 | . | . | . | . | .
Cc1nnc(SCCn2c(N3CCN(C)CC3)nc3c2c(=O)n(C)c(=O)n3C)s1 | -5 | 2 | 7.7* | 3 | i | 46* | -70*
Cc1ccc(NC(=S)NC(=O)C2CC2)cc1Cl | 1 | . | i | -39 | i | . | .

Assay outcomes as filed in PubChem.
